ELG1 repair inh: inhibitors of ELG1-dependent DNA repair in HEK293T cells; HEK293T ELG1-luciferase reporter, luminescence, 16 h; DNA damage induced by 5-fluorouridine; Potency, µM (highest dose often 46.1 µM), without a hit: at the top dose activity change, negative = inhibition, hits mostly inhibitors; actives 2.3% (n = 330,000); AID 504467; note: % is set by controls: 0 for no effect and ±100 for the full control effect; nearly all actives have a fitted effect of over 55% in size
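HEK293T cells expressing luciferase-tagged ELG1 (2,000/well) received 5-Fluorouridine plus compound or DMSO for 16 hr at 37 °C. Luciferase was read by ONE-Glo luminescence after 30 min at room temperature.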
FLuc counter: firefly luciferase modulation, counter-screen for miR-21 project; Potency, µM (titrated, usually from 57.5 µM), inactives show at the highest dose activity change, negative = inhibition, hits mostly inhibitors; purified FLuc, Km substrates, luminescence inhibition; actives 6.9% (n = 360,000);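 note: plate controls were vehicle for no effect and reference inhibitor for full effect; nearly all actives have a fitted effect of over 55% in size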
Target sequence (P08659 whole entry, looked up): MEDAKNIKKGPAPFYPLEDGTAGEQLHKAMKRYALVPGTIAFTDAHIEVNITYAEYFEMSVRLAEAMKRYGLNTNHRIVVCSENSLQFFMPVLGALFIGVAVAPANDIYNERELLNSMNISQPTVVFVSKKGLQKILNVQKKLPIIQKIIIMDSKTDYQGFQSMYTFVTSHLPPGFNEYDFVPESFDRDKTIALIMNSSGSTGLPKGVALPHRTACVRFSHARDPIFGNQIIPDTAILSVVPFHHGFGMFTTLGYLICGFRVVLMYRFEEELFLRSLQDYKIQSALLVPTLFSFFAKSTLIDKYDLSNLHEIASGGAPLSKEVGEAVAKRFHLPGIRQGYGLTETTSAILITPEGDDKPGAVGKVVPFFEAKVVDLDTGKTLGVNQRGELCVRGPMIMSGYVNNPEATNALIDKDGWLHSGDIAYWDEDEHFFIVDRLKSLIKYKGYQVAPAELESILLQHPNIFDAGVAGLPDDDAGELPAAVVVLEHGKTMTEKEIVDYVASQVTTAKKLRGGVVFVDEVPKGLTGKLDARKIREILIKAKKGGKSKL
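Biochemical qHTS of compounds, final roughly 60 µM downward over six points, against 10 nM purified firefly luciferase using Km concentrations of substrates (10 uM D-luciferin, 10 uM ATP) in Tris acetate pH 7.5 buffer; luminescence output.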
Rab9 prom act: activates the Rab9 promoter | AID 485297 | Huh7 Rab9 promoter-luciferase reporter, luminescence, 24 h | actives 2.8% (n = 320,000) | Potency, µM (top dose mostly 9.22 µM), for the others: at the highest dose activation, negative = inhibition, usual class: activators; note: % of control where 0% means no effect; nearly all actives have a fitted effect of over 60% in size
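Quantitative HTS format; Huh7 Rab9-luciferase reporter cells (1500/well) receive compound 2 h post-plating, incubate 24 h at 37 °C, then get luciferase reagent for 10 min before luminescence reading.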
SMN2 splice up: enhancers of SMN2 splice variant expression. HEK293 SMN2-luciferase splicing reporter, luminescence, 30-36 h. Potency, µM (doses to about 46.1 µM), for the others: at the top dose activity change, positive = activation, hits mostly activators. actives 2.8% (n = 210,000); note: % of control where 0% means no effect; nearly all actives have a fitted effect of over 55% in size
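HEK293 cells carry an SMN2 minigene-luciferase reporter in which exon 7 inclusion puts luciferase in frame. Cells were seeded at 2000 cells/well, attached for 10-12 hours, then exposed to compounds for 30-36 hours at 37C before ONE-Glo luminescence.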
NPC1 promoter act: NPC1 promoter activation; Huh7 NPC1 promoter luciferase reporter, 24 h; actives 2.4% (n = 320,000); Potency, µM (titrated, usually from 9.22 µM), inactives show at the highest dose activation, usual class: activators; note: % of control where 0% means no effect; nearly all actives have a fitted effect of over 60% in size
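Compounds in DMSO were transferred onto Huh7 NPC1-luciferase reporter cells pre-incubated 2 h; after 24 h at 37 °C, Amplite reagent was dispensed and luminescence recorded 10 min later.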
ELG1 genotoxic: induces genotoxicity in HEK293T cells with luciferase-tagged ELG1 | actives 1.3% (n = 330,000) | Potency, µM (top dose mostly 46 µM), without a hit: top-dose activity change, positive = activation, actives largely listed as activators | HEK293T ELG1-luciferase reporter, luminescence, 16 h; note: % of control where 0% means no effect; nearly all actives have a fitted effect of over 60% in size
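Luminescence read-out: rising ELG1-luciferase signal, reflecting elevated ELG1 protein under genetic stress, flags genotoxic compounds. Cells were treated for 16 hr at 37 °C before ONE-Glo detection.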
Active calls of the source: *; ? = inconclusive; / = no result given; [ ] = dose if it differs, or a comment. Shown are actives, neighbours in structure and some others; about 9.2% of the full set was active somewhere. Calls come from the whole dose curve; as a rule, active = well fitted curve in the direction sought with a large enough effect; inconclusive = small, poorly fitted or top-dose-only effect, or another doubt; inactive = no such curve, though single readings can be large; an effect the other way counts as inactive or inconclusive. Potency is the fitted concentration of half-maximal effect.

SMILES | ELG1 repair inh | FLuc counter | Rab9 prom act | SMN2 splice up | NPC1 promoter act | ELG1 genotoxic
Nc1nc(SCC(=O)NCCOCCO)nc2sc3c(c12)CCCC3 | 14.5% | 26.9µM* | 0.0% | / | -1.9% | 4.7%
C/C(=N\NC(=O)c1ccc2c(c1)OCO2)c1ccc(C(=O)O)s1 | ? | ? | 1.0% | / | -0.4% | 2.4%
COc1cc(OC)c(NC(=O)c2ccc(-n3cnc4cccnc43)cc2)cc1Cl | / | -0.4% | / | / | / | /
Cc1ccc(NC(=O)COC(=O)Cn2c(C)csc2=O)cc1C | 0.1% | -10.9% | 0.2% | 6.8% | 0.7% | -1.8%
CC(C)N(C(=O)CSc1nc2ccccc2n1Cc1ccc(F)cc1)C(C)C | 18.4µM* | 0.4% | -7.3% | -41.8% | 0.7% | -12.8%
Cc1cccn2c(NC(=O)c3ccccc3F)c(-c3ccccc3)nc12 | -2.8% | -13.9% | 1.5%[1.84 µM] | / | -0.8% | 0.4%
C=C[C@H](N)CCC(=O)O | / | / | / | 1.6%[20.6 µM] | / | /
O=C(C1=C[C@H](c2ccc(Br)cc2)C[C@H](OCCCCO)O1)N1CCOCC1 | ? | -38.1% | 0.02µM* | / | 0.0251µM* | 9.1%
O=C(NCCN1C(=O)S/C(=C\c2ccc(OC(F)F)cc2)C1=O)C1=COCCO1 | -10.7% | ? | -14.7% | / | -21.8% | 0.7%
Cc1ccc(COc2ccsc2C(=O)NNC(N)=S)cc1 | -1.9% | -1.1% | -5.0% | -7.0% | -0.5% | -5.7%
Cc1cc(C)c2nc(C)cc(N/N=C/c3ccc(O)cc3)c2c1 | -14.3% | 13.5µM* | -4.6% | / | -20.2% | ?
Cc1nn(-c2ccccc2C(=O)O)c(=O)c2ccccc12 | 24.5% | -3.0% | -1.8% | / | -1.1% | -7.3%
O=C(N/N=C/c1ccc(Cl)cc1Cl)c1cccc(F)c1 | ? | 3.38µM* | 2µM* | ? | 1.78µM* | ?
NC(=O)COC(=O)[C@H](Cc1c[nH]c2ccccc12)NC(=O)c1ccc(F)cc1 | 4.2% | 23.9µM* | 3.0% | / | -3.8% | -2.0%
Cc1ccc(C)c(NC(=O)CN(C)C(=O)c2oc3c(Cl)cccc3c2C)c1 | ? | -2.8% | 1.5% | / | -1.4% | /
C=C(C)CNC(=O)CCc1nnc(Cc2cccc(C(F)(F)F)c2)o1 | ? | 21.3µM* | ? | 11.2µM* | 20.4% | 18.3µM*
COc1ccc(NC(=O)Nc2ccccc2SC)cc1 | ? | 10.7µM* | ? | 12.6µM* | ? | ?
COc1ccc(NC(=O)n2nc(OC(=O)c3cccs3)cc2N)cc1 | ? | 16.9µM* | 12.9% | / | 11.6% | ?
COc1ccc(/C(N)=N/OC(=O)CCc2ccccc2)cc1 | ? | ? | 18.7% | / | 8.9% | ?
Cc1cc(S(=O)(=O)N2CCOCC2)ccc1OCC(=O)Nc1ccc(Br)cc1F | 0.0% | 3.5% | 2.8% | / | -2.9% | 6.7%
CCOc1ccccc1C(=O)N/N=C/c1coc2ccc(C)cc2c1=O | 9.9% | -0.9% | -1.0% | / | 3.8% | -0.9%
COc1ccc(NC(=O)N(Cc2cc3ccc(OC)cc3[nH]c2=O)CC2CCCO2)cc1 (configuration not stated) | 10.3µM* | ? | -10.8% | -4.7% | -15.3% | -4.0%
COc1ccc(NC(=O)CCNS(=O)(=O)c2cccc3nsnc23)cc1Cl | / | -2.3% | / | 4.4% | / | /
CCc1ccc(NS(=O)(=O)c2ccc3oc(=O)c4ncn(CC)c4c3c2)cc1 | / | -17.5% | / | -2.2% | / | /
C=CC[C@@H](Cc1ccc(F)cc1)C(=O)OC[C@@H]1CCCN1C(=O)[C@@H](CC=C)CC(=O)N[C@H](CO)Cc1ccccc1 | 20.6µM* | / | / | / | / | -9.2%
SMILES | ELG1 repair inh | FLuc counter | Rab9 prom act | SMN2 splice up | NPC1 promoter act | ELG1 genotoxic
Cc1cc(C)c2c(N)c(-c3nc4ccccc4[nH]3)sc2n1 | ? | ? | 2.82µM* | 12.6µM* | ? | ?
COc1ccc(CCCC(=O)N/N=C/c2cccc(OC)c2O)cc1C | -4.8% | 16.9µM* | -25.3% | -90.2% | -8.2% | ?
CC1CCCC(NC(=S)Nc2ccc(SC(F)F)cc2)C1C (configuration not stated) | 2.0% | ? | 17.7% | / | 0.5% | -5.3%
CC(=O)c1ccc(OCC(=O)Nc2ccc3nc(C)sc3c2)cc1 | 4.4% | -12.1% | 2.2% | 4.6% | -8.6% | 0.4%
CN(C)C(=O)COC(=O)c1ccccc1Nc1ccc(SC(F)F)cc1 | ? | 26.9µM* | ? | 12.6µM* | ? | ?
COc1ccc(NCC(=O)N/N=C/C2CCCCC2)cc1 | -5.4% | 1.8% | 9.2% | / | 2.3% | -2.1%
Cc1sc2ncnc(N3CCN(S(=O)(=O)c4ccc(F)cc4)CC3)c2c1C | ? | -0.9% | -2.9% | / | -1.9% | -30.9%
CCN(CC1CCCO1)C(=O)c1cc(COc2cc(C)c(Cl)c(C)c2)on1 (configuration not stated) | ? | 13.5µM* | 2.24µM* | / | 3.16µM* | ?
Cc1c(/C=N\NC(=O)c2c[nH]c3ccccc23)cnn1C | ? | 12µM* | 13.8% | 27.1% | 1.9% | 6.0%
O=S(=O)(Nc1cc(Sc2cccc3cccnc23)c(O)c2ccccc12)c1ccc(F)cc1 | 9.2µM* | ? | -32.1% | -75.7% | -22.2% | -11.5%
Cc1ccc(NC(=O)c2nc(S(C)(=O)=O)ncc2N(Cc2ccccc2)Cc2ccco2)c(C)c1 | / | 3.5% | / | / | / | /
CCn1c(C)nc2cc(C(=O)N/N=C/c3ccccc3)ccc21 | ? | 21.3µM* | 3.55µM* | 17.8µM* | 3.16µM* | 9.2µM*
CCCSc1nc2c3c(sc2c(=O)[nH]1)CC(C)(CC)OC3 (configuration not stated) | -2.2% | 5.36µM* | 2.9% | 9.2% | 5.3% | 4.0%
CCN1CCOC(=O)C1CC(=O)Nc1ccc(Br)cc1 (configuration not stated) | / | 0.2% | / | 4.3% | / | /
Cc1ccc(/C=N/N2CCN(c3ccccn3)CC2)cc1 | ? | 9.53µM* | ? | 17.7% | 29.5% | ?
O=C(COC(=O)C1=COCCO1)Nc1ccc(OC(F)F)cc1 | -7.6% | -13.5% | -2.5% | 4.6% | -3.2% | 2.1%
Cn1c(SCC(=O)Nc2ccccc2Oc2ccccc2)nnc1C1CC1 | 17.1% | 3.2% | -1.0% | / | 1.3% | 0.7%
O=C(CN1C(=O)S/C(=C/C=C/c2ccccc2)C1=O)Nc1ccc(C(=O)O)cc1 | 23.4% | 4.78µM* | -6.7% | 11.1% | -5.3% | 8.8%
Cc1cc(C)c(NC(=O)Cn2c(=O)n(CC(=O)NCCc3ccccc3)c(=O)c3ccccc32)c(C)c1 | / | 1.0% | / | 9.5% | / | /
C=CCNc1ncnc2c1cnn2-c1cccc(C)c1 | ? | 4.78µM* | 1.41µM* | 11.2µM* | 2.51µM* | 2.91µM*
Cc1ccc(C(=O)Nc2ccc3c(c2)n(C)c(=O)c(=O)n3C)cc1 | / | ? | / | -6.2% | / | /

Screening data: PubChem, National Center for Advancing Translational Sciences (NCATS)
